About 4,300 (3.1%) of roughly 140,000 compounds were called active. Another 21% or so got no clear call; they are omitted. The sample holds actives, similar compounds and a random draw of the others, so the mix is not that of the screen.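 How the source made its calls: active means readout at or below -70, meaning at least 70% loss of cells showing the perinucleolar compartment, a nuclear body marking cancer cells; inconclusive means readout between -30 and a set limit; inactive means the rest.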

The test is described as follows: High Content Assay for Compounds that inhibit the Assembly of the Perinucleolar Compartment.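 Further: plate controls were DMSO wells for no effect and camptothecin positive control wells for full effect.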 As to conditions: PC3M PTB-GFP, PNC prevalence imaging, 16 h; at 10 µM; active compounds read low. The essentials:
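PC3M cells stably expressing PTB-GFP, 750–1000 cells/well, treated 16 h at 37 °C with compound (23 nl of library stock), in duplicate. After paraformaldehyde fixation and Hoechst stain, imaged at 20x; PNC prevalence scored by image analysis.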
As for `CCOC(=O)/C=C/C(=O)OCC(=O)NC(c1ccccc1)c1ccccc1`, the activity change (PNC), negative = inhibition is -28.2% (inactive).
The value for `CC(=O)c1sc(N/N=C\c2ccc(C)cc2)nc1C` was 25.4% (inactive).
Under `CCC(=O)Nc1c(C)n[nH]c1C` stands 0.725% (inactive).
Turning to `COc1ccccc1N1CCN(CC(=O)NC(=O)NCc2ccco2)CC1`, the activity change (PNC), negative = inhibition is -19.8% (inactive).
Under `CCc1nnc(NC(=O)C2CC(=O)N(c3ccc4c(c3)OCCO4)C2)s1` (configuration not stated) stands -107% (active); under `Cc1cc(C)nc(NC(=O)Nc2ccccc2C(F)(F)F)n1`, -23.4% (inactive).
On to `COC(=O)C1=C(Nc2ccc(C)cc2)C=C(C)C(C(=O)OC)C1c1ccc(F)cc1` (configuration not stated), for which the activity change (PNC), negative = inhibition was -100% (active).
Under `COc1ccc(OCCCON2C(=O)c3ccccc3C2=O)cc1` stands 0.67% (inactive).
The value for `Cc1scc(C(=O)NNC(=S)NCc2ccccc2)c1C` was 11.8% (inactive); that for `O=C(NC(=O)N1CCOCC1)c1ccccc1` was 6.63% (inactive); that for `Cn1c2ccccc2c(=O)c2c(=O)n(Cc3ccco3)c(COc3ccccc3)nc21` was -87% (active).
Consider `COC(=O)Cc1ccc(N(Cc2ccccc2F)S(=O)(=O)c2ccc(Br)cc2)cc1`, for which the activity change (PNC), negative = inhibition is -15.9% (inactive).
Under `CCOC(=O)c1c(NC(=O)CCl)sc(C(=O)N(CC)CC)c1C` stands 4.89% (inactive); under `Nc1cccc(CCc2nc3ccccc3[nH]2)c1`, -19.2% (inactive); under `O=C(Nc1ccccc1)c1ccc2c(c1)OCO2`, 16.1% (inactive).
Under `O=C(Nc1ccccc1)c1ccc2nsnc2c1` stands -106% (active).
The value for `Cc1ccc(C(=O)N2CC(=O)Nc3ccccc32)o1` was -19.5% (inactive); that for `Cc1cc(NC(=O)Nc2ccccc2)n(-c2ccccc2)n1` was 15.1% (inactive); that for `COc1ccc(/C(N)=N/OC(=O)Oc2ccccc2)cc1` was 13.5% (inactive).
For `O=C(CN1C(=O)c2cccc3cccc(c23)C1=O)N1CCCCC1`, the activity change (PNC), negative = inhibition was -26% (inactive).
Under `Cn1c(=O)[nH]c(=O)c2c1nc(NCCCn1ccnc1)n2Cc1cccc(Br)c1` stands -100% (active); under `O=[N+]([O-])c1ccc(N2CCNCC2)cc1NCc1cccnc1`, 59.2% (inactive).
The value for `COc1ccccc1Nc1ncc(C(C)=O)c(C)n1` was 9.62% (inactive); that for `COc1cc(OC)cc(C(=O)Nc2ccc(S(=O)(=O)Nc3cc(C)on3)cc2)c1` was -25.6% (inactive).
Under `Cc1ccc(Cl)cc1N1CCN(C(=O)c2cccc3c(=O)c(C)c(-c4ccccc4)oc23)CC1` stands 2.98% (inactive); under `CC(=O)Nc1cccc(NC(=O)c2c(-c3ccccc3)noc2C)c1`, 19.7% (inactive); under `Cc1cc(C(=O)NNC(=S)NC(C)c2ccccc2)cs1` (configuration not stated), 1.77% (inactive).
In the case of `N#Cc1ccccc1Sc1ccccc1C(=O)OCC(=O)NC1CCCCC1`, the activity change (PNC), negative = inhibition is 33.1% (inactive).
Take `CN(CC(=O)Nc1ccc(N2CCOCC2)cc1)CC(=O)Nc1ccccc1[N+](=O)[O-]`: the activity change (PNC), negative = inhibition was -100% (active).
The value for `O=C(N/N=C/c1ccc(Br)o1)c1cncc(Br)c1` was -10.5% (inactive).
The value for `COc1cc(NC(=O)COC(=O)CSc2ccc3ccccc3c2)c(C)cc1[N+](=O)[O-]` was 0.296% (inactive); that for `Cc1ccc(SCC(=O)Nc2ncc(C)s2)cc1` was 34.4% (inactive).
Under `CNC(=O)CSc1nnnn1-c1ccc(C)cc1C` stands -10.4% (inactive); under `Cc1ccc(-n2c(SCC(=O)Nc3ncc(Cl)cc3Cl)nc3ccccc32)cc1`, -115% (active); under `CCOc1ccc(NC(=O)c2ccc(CSc3nnnn3C)cc2)cc1`, -8.75% (inactive).
Consider `COc1cc2c(cc1NC(=O)CN1CCN(S(=O)(=O)c3ccc(F)cc3)CC1)oc1ccccc12`, for which the activity change (PNC), negative = inhibition was -22.6% (inactive).
Under `CSc1ccccc1NC(=O)Cc1ccc(Br)cc1` stands 27% (inactive); under `CCOC(=O)c1c(-c2cccc(C)c2)csc1NC(=O)c1c(-c2ccccc2)noc1C`, -101% (active); under `CCN1CN(Cc2ccccc2)CNC1=S`, -4.78% (inactive).
Under `CCCC(=O)C1CCN(Cc2ccccc2)CC1` stands -25.7% (inactive); under `CCCOc1ccc(Cn2ccnc2)cc1[N+](=O)[O-]`, -21.9% (inactive); under `Cc1ccc(CCC(=O)Nc2ncc(Cc3cc(Cl)ccc3Cl)s2)o1`, -88.9% (active).
The value for `Cc1cnc(NC(=O)CSc2c(Cl)cccc2Cl)s1` was 79.3% (inactive).
As for `CCCCCOc1ccc(/C=C/C(=O)NCCc2nc3ccccc3[nH]2)cc1OC`, the activity change (PNC), negative = inhibition was 37% (inactive).
Under `C/C(Cc1ccccc1)=N\NC(=O)CNC(=O)c1cccc(Br)c1` stands 19.9% (inactive); under `Cc1ccc(S/C(=N\S(=O)(=O)c2ccc(Cl)cc2)c2ccccc2)cc1`, -26.8% (inactive); under `CCCCOc1ccc(Cl)cc1CSc1nncn1N`, -89.7% (active).
As to `CC1CCN(c2ccc(C(=O)Nc3nnc(C4CC4)s3)cc2[N+](=O)[O-])CC1`, the activity change (PNC), negative = inhibition is -87.1% (active).
Under `CC(NC(=O)CCC(=O)N1CCN(S(=O)(=O)c2ccc(Cl)cc2)CC1)c1ccccc1` (configuration not stated) stands -12.6% (inactive); under `Cc1ccc(OC(=O)CCC(=O)Nc2ccc(Br)cc2)cc1`, -25% (inactive).
The value for `COc1ccc(C2CC(c3ccccc3)=NN2C(=O)c2ccc(Cl)c([N+](=O)[O-])c2)cc1` (configuration not stated) was 27.8% (inactive); that for `CCn1c(SCC(=O)Nc2ccccc2F)nc2c(c1=O)SC(C)C2` (configuration not stated) was -100% (active).
With `COCCNC(=O)c1ccc(N2CCC3(CC2)OCCO3)c([N+](=O)[O-])c1`, the activity change (PNC), negative = inhibition is -24.5% (inactive).
Regarding `CC1Cc2ccccc2N1C(=O)CSc1nnc(-c2ccc(S(=O)(=O)N3CCCC3)cc2)n1C` (configuration not stated), the activity change (PNC), negative = inhibition is -4.26% (inactive).
Under `Cc1ccc(NN=C2C(=O)OC(C)(C)OC2=O)c(C)c1` stands 57.8% (inactive); under `COc1ccnc(Oc2ccccc2)n1`, -12.4% (inactive); under `OCCCN1c2ccccc2Nc2nnc(-c3ccccc3)cc21`, -15.1% (inactive).
Under `COc1cc(OC)cc(C(=O)NC2CCN(C(=O)N3c4ccccc4Sc4ccccc43)CC2)c1` stands -91% (active); under `O=C(COC(=O)c1cc(-c2cccs2)nn1-c1ccccc1)Nc1cc([N+](=O)[O-])ccc1Cl`, 21.6% (inactive).
Take `Cc1ccc(CNC(=O)COc2ccc3c(c2)CCC3)cc1`: the activity change (PNC), negative = inhibition is -5.6% (inactive).
The value for `Cc1ccc(S(=O)(=O)/N=C(/Nc2ccccn2)c2ccc(Cl)cc2)cc1` was -85% (active); that for `CC(=O)Nc1ccc(NC(=O)c2sc3nc4c(c(-c5ccc(C)cc5)c3c2N)CCC4)cc1` was 14% (inactive).
The value for `OC(COc1ccc2ccccc2c1)CN1CCOCC1` (configuration not stated) was 13% (inactive); that for `CCc1cccc(C)c1NC(=O)COC(=O)Cc1ccsc1` was -6% (inactive); that for `O=C(CN1C(=O)/C(=C\c2ccc(C(F)(F)F)cc2)Sc2ccccc21)NCc1ccco1` was 37.6% (inactive).
As to `Cc1ccccc1N/C(SCc1ccc(Cl)cc1)=C(/C#N)C(N)=O`, the activity change (PNC), negative = inhibition was -1.22% (inactive).
Under `COc1cccc(CNCCc2c[nH]c3ccccc23)c1OCc1ccccc1F` stands 9.41% (inactive).
Under `CN1CCN(C(=O)/C(=C\c2cccs2)NC(=O)c2cccs2)CC1` stands 0.966% (inactive).
The value for `CCNS(=O)(=O)c1ccc(NC(=O)c2cncc(Br)c2)cc1` was 6.83% (inactive); that for `COc1ccc(C2=NOC(C(=O)NCc3ccco3)C2)cc1OC` (configuration not stated) was -87% (active).
For the molecule `COc1cccc(/C=N/NC(=O)CNC(=O)c2ccc(S(=O)(=O)N3CCOCC3)cc2)c1OC`, the activity change (PNC), negative = inhibition was 69.9% (inactive).
Take `S=C(NCc1ccc(Cl)cc1)NC1CCCCC1`: the activity change (PNC), negative = inhibition is 32.1% (inactive).
Under `Cc1ccc(S(=O)(=O)N2CCCC2C(=O)OCc2nc3sc(C)c(C)c3c(=O)[nH]2)cc1` (configuration not stated) stands 7.12% (inactive).
For `CCOC(=O)C1CCN(C(=O)CSc2cc(=O)n(C)c3ccccc23)CC1`, the activity change (PNC), negative = inhibition is 0.103% (inactive).
Under `Cc1cccc(NC(=S)N(CCN(C)C)C(C)c2ccco2)c1` (configuration not stated) stands 5.52% (inactive); under `CCCCN(CC)C(=O)c1ccc2c(c1)OCO2`, 21.9% (inactive).
Under `Cc1cc(C)nc(N2CCN(c3ncnc4c3oc3ccccc34)CC2)n1` stands -114% (active); under `Cc1cccc2cc(CN(C(=O)c3cccs3)c3ccccc3)c(=O)[nH]c12`, 29.9% (inactive); under `COc1ccccc1NC(=O)c1ccc2nc(N3C(=O)CCC3=O)sc2c1`, 133% (inactive).
As for `O=C(CSc1ncnc2scc(-c3ccccc3)c12)NCc1ccc2c(c1)OCO2`, the activity change (PNC), negative = inhibition was 40.3% (inactive).
The value for `CC(=O)NCCC(=O)Nc1nc(C)c(Cc2ccc3c(c2)OCO3)s1` was 32.2% (inactive); that for `O=C(CC(NS(=O)(=O)c1ccc(Cl)cc1)c1ccco1)NC1CCCC1` (configuration not stated) was -84.2% (active); that for `CCCCOc1ccc(C(=O)NCC(=O)OCC(=O)N2CCN(S(=O)(=O)c3ccc(C)cc3C)CC2)cc1` was 24.8% (inactive).
Turning to `CCOC(=O)NN1C(=O)c2ccccc2NC1c1ccccc1O` (configuration not stated), the activity change (PNC), negative = inhibition is 19.7% (inactive).
For the molecule `O=C(Cc1ccccc1)NNC1CC(=O)N(c2ccc(Br)cc2)C1=O` (configuration not stated), the activity change (PNC), negative = inhibition is 6.12% (inactive).
In the case of `CCOC(=O)C(NC(=O)CC(C)C)(Nc1sc2c(c1C(N)=O)CCCC2)C(F)(F)F` (configuration not stated), the activity change (PNC), negative = inhibition is 0.0946% (inactive).
The value for `CC(=O)Oc1cccc(N2C(=O)C3CC=C(Cl)CC3C2=O)c1` (configuration not stated) was -0.248% (inactive).
